Bioassay records (PubChem BioAssay)
Autofluor counter: flagged as autofluorescent in microsphere protease counterscreen; compound autofluorescence counterscreen, microsphere flow cytometry; active compounds read high; fluorescence intensity (test concentration not listed); 360,000 tested, 3.1% active; in the data active means fluorescence intensity above about 16000; inconclusive means no clear call, values can overlap the other calls
VHR inh abs: VHR1 phosphatase inhibitors, primary screen, biochemical, absorbance, uHTS; Dual specificity protein phosphatase 3 (Homo sapiens), P51452; recombinant VHR phosphatase, pNPP absorbance; inhibition, % at 13.3 µM; 290,000 tested, 0.52% active; in the data active means inhibition above about 50%
Target sequence (P51452 whole entry, looked up): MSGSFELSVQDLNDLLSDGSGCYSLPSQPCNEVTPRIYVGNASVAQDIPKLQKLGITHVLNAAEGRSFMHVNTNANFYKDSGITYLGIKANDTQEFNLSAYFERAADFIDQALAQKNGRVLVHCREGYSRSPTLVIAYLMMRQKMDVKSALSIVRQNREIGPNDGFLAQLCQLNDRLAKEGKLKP
BoNT-A LC inh2: BoNT/A light chain protease inhibitors, primary screen, biochemical, flow cytometry, MLPCN library; Botulinum neurotoxin type A light chain protease (Clostridium botulinum A str. ATCC 3502); 360,000 tested, 0.17% active; multiplex microsphere protease substrate cleavage; inhibition, % at 10 µM; AID 588499, 2011
Anthrax LF inh2: Bacillus anthracis LF protease inhibitors, primary screen, biochemical, multiplex microsphere, MLPCN library. multiplex microsphere protease cleavage assay. 360,000 tested, 0.12% active. inhibition, % at 10 µM
MazEF act: activators of E. coli MazEF toxin-antitoxin RNase, primary screen, biochemical, fluorescence, uHTS | Endoribonuclease toxin MazF (Escherichia coli (strain K12)), P0AE70 | FAM/BHQ RNA-DNA oligo cleavage fluorescence, 5 h | activation, % at 20 µM | 350,000 tested, 0.32% active | AID 504720, 2011; in the data active means activation above about 50%
Target sequence (P0AE70 whole entry, looked up): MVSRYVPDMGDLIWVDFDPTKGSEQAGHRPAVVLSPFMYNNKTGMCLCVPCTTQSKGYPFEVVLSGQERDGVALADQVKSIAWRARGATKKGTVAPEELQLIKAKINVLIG
BoNT-F LC inh: BoNT/F light chain protease inhibitors, primary screen, biochemical, flow cytometry, MLPCN library | Botulinum neurotoxin type F light chain protease (Clostridium botulinum) | 360,000 tested, 0.22% active | Multiplex microsphere protease cleavage assay | inhibition, % at 10 µM | AID 588497, 2011; in the data active means inhibition above about 35%, passing the limit was not always enough; inconclusive means no clear call, values can overlap the other calls
Large screens that a line does not name were inactive. Hits are enriched below; roughly 4.1% of the tested compounds scored in any of these assays. Unless noted, no stated cut-off is given here; in the data, active means inhibition above about 30%; inconclusive means no clear call, values can overlap the other calls; inactive means below that.

CCN(CC)S(=O)(=O)c1ccc(S(=O)(=O)Nc2ccc3c(c2)oc2ccccc23)cc1	Autofluor counter 20070, BoNT-A LC inh2 inconclusive
CC(OC(=O)[C@H](C)N=C1NS(=O)(=O)c2ccccc21)C(=O)Nc1ccc(F)c(F)c1F (some centres not stated)	none (no result: VHR inh abs)
COc1ccc2[nH]c3nc(SCC(=O)NNC(=O)c4ccc(OC)c(OC)c4)nnc3c2c1	Autofluor counter 21437
CSCCC(NC(=O)c1cccc(S(=O)(=O)N2CCOCC2)c1)C(=O)Nc1cccc(C)c1 (configuration not stated)	none
COC(=O)[C@@H]1C[C@@]2(Br)c3ccccc3N(S(=O)(=O)c3ccccc3)[C@H]2N1C(=O)OC	none (no result: VHR inh abs)
CC(C)NS(=O)(=O)c1ccc(N2C(=O)c3ccccc3C2=O)cc1	Autofluor counter 19293
COc1cc(Br)cc(/C=C/c2ccc3cccc(O)c3n2)c1OC	none (no result: VHR inh abs)
O=S(=O)(N[C@H](CO)Cc1ccccc1)c1ccc(Br)cc1F	none (no result: VHR inh abs)
O=C(/C=C/c1ccccc1Cl)NCCc1ccccc1	Autofluor counter 21242, BoNT-A LC inh2 inconclusive
O=C(CN1CC(c2ccccc2)CC1=O)OCc1cccc(Br)c1 (configuration not stated)	Autofluor counter inconclusive, BoNT-A LC inh2 inconclusive
COc1ccc(C(=O)N2CCN(CCNC(=O)C(=O)Nc3ccc(F)cc3)CC2)cc1OC	none
CCOC(=O)CSc1ncc(OC)c(Sc2ccc(OC)cc2)n1	Autofluor counter 20771
Cc1cccc(/C(N)=N/OC(=O)Cc2cccs2)c1	Autofluor counter 19950
O=c1oc2ccccc2c2c1SC(C(F)(F)F)C2 (configuration not stated)	VHR inh abs 56
COc1cc(NCCCNC(C)C)c2nccc(C)c2c1	none (no result: VHR inh abs)
Cc1cc(C)n2nc(SCC(=O)N(CCC#N)c3ccccc3F)nc2n1	none (no result: VHR inh abs)
O=C(/C=C\c1ccc(-c2ccccc2)o1)c1ccccc1	BoNT-A LC inh2 66.4
C=CCN=C(NC#N)SCCc1ccccc1	Autofluor counter 20089
Cc1cccc2cc(C#N)c(SCC(=O)NCc3cccs3)nc12	none
CCc1nnc(NC(=O)CCN2C(=O)c3ccccc3C2=O)s1	Autofluor counter 22862
O=C(Cc1csc(Nc2nc(=S)[nH]c3ccccc23)n1)NCc1ccc(Cl)cc1	Autofluor counter 23044
COn1c(SC(C)C)nc2ccccc2c1=O	none
CSc1ccccc1OCc1cc(C(=O)NCc2csc(C(C)C)n2)no1	none
Cc1ccc(NC(=O)/C(C#N)=C(\N)C(Cl)(Cl)Cl)nc1	MazEF act 165
CN1/C(=C/C2CC(=O)N(c3cccc4ccccc34)C2=O)C(C)(C)c2ccccc21 (configuration not stated)	Autofluor counter 20679
Cc1sc2ncn(CC(=O)NCC(=O)N(C)Cc3ccccc3)c(=O)c2c1C	Autofluor counter 22315
CCOC(=O)c1[nH]c2ccccc2c1NC(=O)c1nonc1C	Autofluor counter 21361, BoNT-A LC inh2 inconclusive
COc1cc(CNc2ccc3[nH]c(=O)[nH]c3c2)ccc1OCc1c(F)cccc1Cl	VHR inh abs 52.6
COc1ccc(CNc2cc(C)nc3ncnn23)c(OC)c1	Autofluor counter 22962
CCCCn1c(=NC(=O)c2ccco2)c(C(=O)OCC)cc2c(=O)n3cccc(C)c3nc21	none
CCN(CC)c1nc(N)nc(NS(=O)(=O)c2ccc(Cl)cc2)n1	Autofluor counter 19449, BoNT-A LC inh2 inconclusive
Cc1ccc(CNC(=O)CCC(=O)c2cccs2)cc1	Autofluor counter 22864
COc1ccc(CCNC(=O)Nc2ccc3c(c2)c(=O)n(C)n3CC=C(C)C)cc1OC	none (no result: VHR inh abs, MazEF act)
O=C(NCc1ccccc1CN1CCCCC1)c1ccccc1N1CCCC1=O	none (no result: VHR inh abs)
CN(/N=C/c1ccc(O)cc1O)c1ncc(C(F)(F)F)cc1Cl	BoNT-A LC inh2 inconclusive, BoNT-F LC inh inconclusive
